Screening results deposited in PubChem by National Center for Advancing Translational Sciences (NCATS).
An excerpt weighted towards active compounds, which were near 21% of everything screened.
CHX counter = counter-screen hit for Shiga toxin inhibitors, cycloheximide. 300,000 compounds, 12% hits. cell reporter, cycloheximide protein synthesis inhibition counterscreen. max response, %. AID 2314; in the data active = max response mostly above about 13%, no sharp cut-off; inactive = mostly below about 14%; also: read at 38.3 µM for the half of the compounds with a filed dose; 0% is about no effect
Pf growth 96h = P. falciparum growth inhibition at 96 hours. P. falciparum luciferase reporter growth, 96 h. Potency, µM (highest dose often 28.7 µM), without a hit: at the top dose activity change, negative = inhibition, actives largely listed as inhibitors. 320,000 compounds, 6.9% hits; also: potency is read from the fitted curve at half-maximal effect; % is scaled to controls: 0 for no effect and ±100 for the full control effect
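Infected RBCs, 2% Hct / 0.05% parasitemia final; luciferase-reporter P. falciparum; cpd 96 h, 37 C, 5% CO2; luciferase detection reagent; luminescence.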
NS1 inh = blocks influenza NS1 protein function. Potency, µM (doses to about 46.1 µM), inactives show at the highest dose activity, positive = more growth. 270,000 compounds, 0.4% hits. AID 2326; calls by dose curve; also: potency is read from the fitted curve at half-maximal effect; actives are rising curves; nearly all actives have a fitted effect of over 50% in size
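Growth recovery, yeast-based: influenza A NS1 expressed in S. cerevisiae causes slow growth, and suppressors are detected by OD600. The parent strain without NS1 is used as positive control.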
Sm TGR block = inhibitors of Schistosoma mansoni thioredoxin glutathione reductase. Q962Y6. 360,000 compounds, 3% hits. purified TGR, DTNB reduction, TNB absorbance 405 nm. Potency, µM (doses to about 114 µM), for inactives: at the top dose activity change, negative = inhibition, actives largely listed as inhibitors. AID 485364; also: potency is read from the fitted curve at half-maximal effect; % is scaled to controls: 0 for no effect and ±100 for the full control effect; nearly all actives have a fitted effect of over 60% in size
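TGR 20 nM + NADPH 100 uM (dispensed conc.), cpd preinc 15 min RT; start with NADPH (500 uM addition) then DTNB (15 mM addition). Kinetic TNB absorbance, 405 nm filter. Four-parameter Hill fit across titration.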
Pf growth 48h = P. falciparum growth inhibition at 48 hours (one generation); P. falciparum luciferase growth in erythrocytes, 48 h; Potency, µM (highest dose often 28.7 µM), without a hit: at the top dose activity change, negative = inhibition, most hits filed as inhibitors; 310,000 compounds, 5.9% hits; AID 504832; also: potency is read from the fitted curve at half-maximal effect; % is scaled to controls: 0 for no effect and ±100 for the full control effect
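Here the parasites carry a stable luciferase gene and grow inside erythrocytes in Albumax-based RPMI medium with compound for one erythrocytic cycle. Activity is scored as loss of luminescent signal.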
Shiga toxin inh = inhibitors of Shiga toxin in Vero cells. inhibition, % at 38.7 µM. 290,000 compounds, 9.2% hits. Vero cells, Shiga toxin protein synthesis inhibition reporter; in the data active = inhibition mostly above about 28%, no sharp cut-off; inactive = mostly below about 43%; also: 0% is about no effect
Active calls of the source: *; ? = inconclusive; . = not tested or not shown. Unless noted, calls follow the shape of the dose curve; as a rule, active = well fitted curve in the direction sought with a large enough effect; inconclusive = small, poorly fitted or top-dose-only effect, or another doubt; inactive = no such curve, though single readings can be large; an effect the other way counts as inactive or inconclusive.

SMILES	CHX counter	Pf growth 96h	NS1 inh	Sm TGR block	Pf growth 48h	Shiga toxin inh
CCN1C(=O)/C(=C/c2ccc(C)o2)N(C)C1=S	16*	-18%	-47%	28µM*	35%	11
O=c1onc(-c2cccnc2)n1-c1ccccc1F	-1	13%	2%	2%	78%	-8
Cc1sc(NC(=O)CN2CCOCC2)nc1-c1ccc2c(c1)CCN2S(=O)(=O)c1ccccc1	-4	.	8%	-26%	12µM*	-2
CNc1nc(SCc2ccc(C)cc2)nc2c1CCCC2	37*	13µM*	-155%	19%	7.4µM*	55*
BrC(=C\c1ccccc1)/C=N/Nc1nc2ccccc2[nH]1	75*	?	-3%	20µM*	-97%	104*
CNS(=O)(=O)c1cccc(C(=O)Nc2cccc(Cl)c2)c1	35*	120%	0%	-24%	.	15
CCOC(=O)NCc1ccc2c(c1)cc(C)n2C	15*	0%	16%	5%	-7%	23
CN(C)S(=O)(=O)Oc1cccc(C(=O)Nc2cccc(Cl)c2)c1	38*	96%	-63%	5%	154%	67*
Cc1ccc(NC(=O)CC2Oc3ccc(C)cc3NC2=O)cc1 (stereo not drawn)	14	305%	5%	1%	.	-10
Cc1ccsc1C(=O)N1CCCC(N2CCN(c3cccc(Cl)c3)CC2)C1 (stereo not drawn)	1	20%	-17%	1%	38%	-11
COc1ccc(CN2C3CCCC2CC(NC(=O)/C=C/c2ccccc2)C3)cc1 (stereo not drawn)	12	-20%	.	47%	?	32
O=C(CN1C(=O)CC(c2ccccc2)=Nc2ccccc21)NCc1ccccc1	-2	2%	0%	-10%	-1%	16
FC(F)(F)c1cc(-c2ccccc2)nc(NCc2cccnc2)n1	-3	?	-13%	-11%	3.7µM*	-14
COc1ccc(C(=O)Sc2ccc(Cl)cc2)cc1OC	8	187%	1%	0%	-29%	12
COc1ccc(CNC(=O)c2cc(-c3cc(C)cc(C)c3O)n[nH]2)cc1	11	?	9%	5%	?	2
Cc1cc(NC(=O)CSc2nnc(-c3c[nH]c4ccccc34)n2-c2ccc(Cl)cc2)no1	-4	.	-8%	-8%	?	-21
CCC(C)(C)NC(=O)/C=C/c1cccs1	11*	34%	4%	-1%	17%	12
COc1ccc(C2=NOC(Cn3nc(C(=O)NCc4ccccc4OC)cc3-c3ccccc3)C2)cc1 (stereo not drawn)	.	?	.	4%	13µM*	.
CN(C)c1ccc2nc3c(C(=O)O)cc(=O)c(O)c-3oc2c1	.	.	-10%	.	.	.
ClCc1nc2ccccc2n1Cc1ccccc1	0	?	13%	-25%	6.6µM*	11
CC(=O)Nc1ccc(S(=O)(=O)NNC(=O)c2cc3c4ccccc4n(C)c3s2)cc1	-2	?	11%	-18%	-4%	-10
CC(C)c1ccc2c(c1)C(c1cccs1)=NNC(c1ccncc1)=N2	22*	18%	2%	29%	?	76*
COc1ccc2[nH]cc(/C=N/NS(=O)(=O)c3ccc(C)cc3)c2c1	1	27%	-9%	1%	5%	15
O=C(COc1ccc(Cl)cc1)NNC(=O)CSc1nncs1	-5	17%	.	-2%	0%	5
COC(=O)C1=C(C)N(C(C)C)C(=O)C1(NC(=O)c1ccc(C(C)(C)C)cc1)C(F)(F)F (stereo not drawn)	.	.	.	9%	.	.
SMILES	CHX counter	Pf growth 96h	NS1 inh	Sm TGR block	Pf growth 48h	Shiga toxin inh
Cc1oc(-c2cccs2)nc1CN1CCN(C(C)C)C(CCO)C1 (stereo not drawn)	-3	10µM*	-2%	-12%	98%	-6
COc1cccc(C(=O)Nc2ccccc2-c2nnc(-c3cccc(OC)c3)o2)c1	.	.	.	0%	.	.
CC(C)C[C@@H](CO)N1CCN(CCc2ccccc2)CCC1=O	-3	37%	-14%	-1%	13%	3
COc1ccc(C(C)=O)cc1CC(C(=O)c1ccccc1)N(C)C (stereo not drawn)	22*	38%	-1%	-12%	13%	5
O=C(CNC(=O)Cc1ccccc1)NCC(=O)OCc1ccc(C(=O)c2ccccc2)cc1	8	0%	-4%	7%	20%	14
COC(=O)C1=C(c2ccccc2OCc2ccccc2)C[C@@H]2CC[C@H]1N2C(=O)NCc1ccc(OC)c(OC)c1	.	?	.	1%	13µM*	.
CN1C(=O)CC(C(=O)O)SC1=Nc1cc(Cl)cc(Cl)c1 (stereo not drawn)	3	?	-1%	-2%	-5%	10
CC(C)CNC(=O)COC(=O)c1ccc(F)cc1Cl	28*	17%	.	1%	14%	52*
COc1ccc(-c2nc(CSCC(=O)NCc3ccc4c(c3)OCO4)c(C)o2)cc1OC	14	?	-7%	?	-29%	24
O=C(Cn1ncc2c3ccccc3n(Cc3cccc(Cl)c3)c2c1=O)NCCCN1CCCCC1	.	.	.	10%	.	.
CC(C)c1cc(NC(=O)CCl)on1	-1	?	.	13µM*	3.3µM*	10
COc1cc(C(=O)NNC(=O)COc2cccc(F)c2)ccc1OCC(=O)N1CCOCC1	.	-10%	.	-10%	12%	.
COCCN(C(=O)c1sc2ccccc2c1Cl)c1c(N)n(CC(C)C)c(=O)[nH]c1=O	.	-18%	.	-23%	-21%	.
COc1ccc(Cc2cnc(N)nc2N)cc1OC	.	3.8µM*	.	.	2.4µM*	.
COC(=O)/C(=C/Nc1cccc2ccccc12)[N+](=O)[O-]	28*	-13%	18%	-2%	.	53*
C=CCNC(=O)/C=C/c1cccs1	5	45%	.	11%	27%	11
CCCN1CCCc2cc(CN(CCCN3CCOCC3)C(=O)Nc3ccc(CC)cc3)ccc21	.	.	.	-30%	.	.
O=C(Nc1cccc(Cl)c1)Nc1ccccc1OCc1cc(=O)n2ccccc2n1	.	.	.	-3%	.	.
C[C@@H]1CC[C@H]2[C@@H](C)C(=O)O[C@@H]3O[C@@]4(C)CC[C@@H]1[C@]32OO4	-1	0.0033µM*	-68%	1%	0.0033µM*	-1
Cc1ccccc1CC1(CO)CCCN(Cc2cn[nH]c2-c2ccccc2)C1 (stereo not drawn)	-2	-9%	-3%	15%	?	-7
CC(C)[C@H](NC(=O)c1ccccc1)C(=O)OCC(=O)c1ccc2c(c1)NC(=O)CO2	5	-2%	11%	35µM*	.	8
CCOc1ccc(Br)cc1S(=O)(=O)Nc1ccc(NC(=O)c2ccccc2F)cc1	-1	0%	22%	4%	-23%	-1
CCOc1ccc(OCCN2CCCCC2)cc1	7	?	14%	5%	21%	23
